Screen size: about 220,000 compounds; about 830 (0.38%) were called active.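 How the source made its calls: active means compound inhibiting the enzyme by more than half at any dose during confirmatory dose-response retesting; inconclusive means strong single-dose inhibitors picked by rank but not retested; inactive means the rest.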 The list is a sample of the results. Entries with a potency or affinity are not part of this list.
What follows are compounds tested against Leucine aminopeptidase (Plasmodium falciparum (isolate 3D7)) (UniProt Q8IL11) (assay: P. falciparum M17LAP inhibitors, primary screen, biochemical, fluorogenic H-Leu-NHMec substrate, 1536-well (AID 1619;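 further: plate controls were full reaction with DMSO carrier for no effect and no enzyme background for full effect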)). Conditions: recombinant M17LAP, H-Leu-NHMec fluorogenic kinetic assay; at 30 µM; active compounds read high.
Chain of Leucine aminopeptidase (Plasmodium falciparum (isolate 3D7)) (Q8IL11 whole entry, looked up): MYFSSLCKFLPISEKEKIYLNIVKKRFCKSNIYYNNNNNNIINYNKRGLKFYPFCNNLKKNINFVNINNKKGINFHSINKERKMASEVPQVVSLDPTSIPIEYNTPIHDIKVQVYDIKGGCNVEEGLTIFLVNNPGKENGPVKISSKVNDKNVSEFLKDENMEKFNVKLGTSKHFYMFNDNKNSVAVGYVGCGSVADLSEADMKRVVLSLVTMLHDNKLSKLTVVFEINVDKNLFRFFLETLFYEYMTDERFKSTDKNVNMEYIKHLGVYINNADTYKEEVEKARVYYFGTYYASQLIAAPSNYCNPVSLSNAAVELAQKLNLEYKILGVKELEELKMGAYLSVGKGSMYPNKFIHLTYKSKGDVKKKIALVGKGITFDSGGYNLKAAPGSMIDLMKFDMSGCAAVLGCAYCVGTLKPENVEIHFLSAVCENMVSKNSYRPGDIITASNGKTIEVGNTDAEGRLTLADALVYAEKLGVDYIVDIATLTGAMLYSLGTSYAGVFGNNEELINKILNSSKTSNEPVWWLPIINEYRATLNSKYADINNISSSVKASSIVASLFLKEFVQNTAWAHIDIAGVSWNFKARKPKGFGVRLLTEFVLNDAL
With `CC1(OC(=O)C2CCCC2)C(=O)C=C2C=C(c3ccsc3)N(c3ccccc3)C=C2C1=O` (configuration not stated) the inhibition was -5.77% (inactive). In the case of `O=C(OCCN1C(=O)c2ccccc2C1=O)c1ccco1`, the inhibition is reported as 15.3% (inactive). With `Cc1ccc(NC(=O)Nc2ccc(C(=O)N3CCOCC3)cc2)cc1` the inhibition was 41% (inactive). For `COc1ccc(NC(=O)Nc2ccc(C(=O)N3CCOCC3)cc2)c(OC)c1`, the inhibition was -5.93% (inactive). In the case of `CCN1CCN(Cc2ccc(NC(=O)Nc3ccccc3)cc2)CC1`, the inhibition is reported as 50.7% (inactive). With `CCN1CCN(Cc2ccc(NC(=O)Nc3ccccc3OC)cc2)CC1` the inhibition was -5.76% (inactive). In the case of `CC(=O)Nc1cccc(C(=O)/C=C/c2ccco2)c1`, the inhibition is reported as 17.6% (inactive). `O=C(O)c1ccccc1/C=N/N1CCN(C2c3ccccc3-c3ccccc32)CC1` was tested, and the inhibition was -1.62% (inactive). In the case of `Brc1ccc(C2=Nn3c(nnc3-c3n[nH]c4c3CCC4)SC2)cc1`, the inhibition is reported as 6.03% (inactive). In the case of `CCn1c(O)c(N=N)c2ccccc21`, the inhibition is reported as 12.4% (inactive). In the case of `O=C(N/N=C/c1coc2ccccc2c1=O)c1cc(O)cc(O)c1`, the inhibition is reported as 29.1% (inactive). In the case of `O=C(N/N=C/c1coc2ccccc2c1=O)c1ccccc1`, the inhibition is reported as 11.9% (inactive). In the case of `Cc1c(C(=O)N2CCCC2)sc(NC(=O)c2cccc(Cl)c2)c1C#N`, the inhibition is reported as 18.9% (inactive). With `Cc1ccc(SCC(=O)NCCC2=CCCCC2)cc1` the inhibition was -5.26% (inactive). For `O=C(CSc1ccccc1C(=O)O)NCc1ccccc1`, the inhibition was 17.3% (inactive). In the case of `O=C(CSc1ncccn1)NCc1ccc(F)cc1`, the inhibition is reported as 2.25% (inactive). `O=C(COC(=O)c1cccnc1SCC(=O)NCc1ccccc1)NCc1ccccc1` was tested, and the inhibition was 5.78% (inactive). With `O=C(COC(=O)c1cccnc1Cl)NCCC1=CCCCC1` the inhibition was 3.53% (inactive). For `O=C(CSc1ccccc1C(=O)O)NCc1ccco1`, the inhibition was 16.5% (inactive). For `Cc1cccc2cc(C(c3nnnn3Cc3ccccc3)N3CCN(c4ccccc4)CC3)c(=O)[nH]c12` (configuration not stated), the inhibition was 2.86% (inactive). For `COc1ccc(N2C(=O)CC(SCCc3nc4ccccc4[nH]3)C2=O)cc1` (configuration not stated), the inhibition was 5.58% (inactive). For `CC1=C(C(=O)NCc2ccccc2)C(c2cccs2)n2ncnc2N1` (configuration not stated), the inhibition was -3.95% (inactive). In the case of `O=C(NNC(=S)Nc1ccccc1)Nc1ccccc1`, the inhibition is reported as 9.53% (inactive). For `COCCNC(=O)/C(C#N)=C/c1ccc(C)o1`, the inhibition was 23.4% (inactive). `N#C/C(=C\c1ccc(N2CCOCC2)o1)C(=O)Nc1ccc(O)cc1` was tested, and the inhibition was 43.7% (inactive). With `N#C/C(=C\c1ccc(N2CCOCC2)o1)C(=O)NC1CCCCC1` the inhibition was 48.6% (inactive). For `N#C/C(=C/c1ccc(N2CCOCC2)o1)C(=O)Nc1ccccc1`, the inhibition was 11.7% (inactive). In the case of `N#C/C(=C\c1ccc(N2CCOCC2)o1)C(=O)NCCc1ccccc1`, the inhibition is reported as 10.1% (inactive). With `N#C/C(=C\c1ccc(N2CCOCC2)o1)C(=O)NCC1CCCO1` (configuration not stated) the inhibition was 51% (inactive). In the case of `CCN1CCN(Cc2ccc(NC(=O)c3cc(NC(=O)C4=NN(c5ccccc5)C(=O)C4)cc(OC)c3)cc2C(F)(F)F)CC1`, the inhibition is reported as 6.5% (inactive). For `CCn1c(SCC(=O)OCc2ccccc2)nnc1-c1ccco1`, the inhibition was 4.57% (inactive). In the case of `CCOC(=O)COc1ccccc1/C=C1/NC(=O)NC1=O`, the inhibition is reported as -4.69% (inactive). With `CCOC(=O)c1c(C)[nH]c(C(=O)OCC(=O)Nc2ccc(OCC)cc2)c1C` the inhibition was -8.26% (inactive). For `COc1ccc(C(C)C)cc1S(=O)(=O)n1ccnc1C`, the inhibition was -18.1% (inactive). For `COC1=Cc2c(ccc3ccc(=O)oc23)OC1(C)C`, the inhibition was -5.99% (inactive). With `CC(Sc1nc(-c2ccccc2)cc(=O)[nH]1)C(=O)O` (configuration not stated) the inhibition was 22.4% (inactive). `CCC(Sc1nc(-c2ccccc2)cc(=O)[nH]1)C(=O)O` (configuration not stated) was tested, and the inhibition was 10% (inactive). For `COc1cccc(CNC(=O)CN2C(=O)CSc3ccc(S(=O)(=O)N4CCCC4)cc32)c1`, the inhibition was 1.2% (inactive). `COc1ccc(C(=O)NCC(=O)OCC(=O)Nc2c(C)n(C)n(-c3ccccc3)c2=O)cc1` was tested, and the inhibition was 5.29% (inactive). For `c1ccc(COc2ccccc2CNc2nn[nH]n2)cc1`, the inhibition was 6.74% (inactive). For `COc1ccc(CNc2nn[nH]n2)cc1OC`, the inhibition was 26.5% (inactive). For `COc1ccc(/C=N/NC(=S)N[C@H]2CC3CCC2C3)cc1` (some centres not stated), the inhibition was 3.46% (inactive). `COc1ccc(C(=O)Nc2nc3cc(OC)c(OC)cc3c(=O)[nH]2)cc1` was tested, and the inhibition was 0.22% (inactive). In the case of `CC1CCC2(CC1)NC(=O)N(CC(=O)N1CCN(S(=O)(=O)c3ccccc3)CC1)C2=O` (configuration not stated), the inhibition is reported as 5.42% (inactive). In the case of `CS(=O)(=O)CCC(C(=O)N1CCOCC1)N1C(=O)c2cc(Cl)c(Cl)cc2C1=O` (configuration not stated), the inhibition is reported as 6.46% (inactive). `COc1cccc(Nc2ncnc3c2cnn3C)c1` was tested, and the inhibition was 16.4% (inactive). With `Cc1cccc(Nc2ncnc3ccccc23)c1` the inhibition was 19.2% (inactive). `Cc1cccc(Nc2ncnc3ccc(Br)cc23)c1` was tested, and the inhibition was 5.43% (inactive). For `COc1cccc(Nc2ncnc3ccccc23)c1`, the inhibition was 13.6% (inactive). In the case of `CCN1C(=O)/C(=C\c2nc3ccccc3c(=O)n2-c2ccccc2)c2ccccc21`, the inhibition is reported as -3.98% (inactive). With `CCOC(=O)c1cnc2c(C)c(Cl)ccc2c1Nc1ccc(S(=O)(=O)Nc2ncccn2)cc1` the inhibition was -6.24% (inactive). For `CC(=O)NC(O)C(=O)c1ccco1` (configuration not stated), the inhibition was 3.51% (inactive). With `C=CCn1c(SCC(=O)Nc2c(C)cccc2C)nnc1-c1ccncc1` the inhibition was -1.77% (inactive). `COc1ccc(C(=O)COC(=O)C2CCC(=O)N2)cc1` (configuration not stated) was tested, and the inhibition was -3.64% (inactive). In the case of `Cc1ccc2nc(SCCC(=O)O)cc(C)c2c1`, the inhibition is reported as 43.9% (inactive). In the case of `Cc1cc(C)nc(Nc2n[nH]c(-c3ccccc3Br)n2)n1`, the inhibition is reported as -2.55% (inactive). In the case of `Nc1nc(-c2ccccc2Br)cs1`, the inhibition is reported as -3.14% (inactive). With `CC(C)CC(C(=O)O)N1C(=O)[C@@H]2[C@H](C1=O)[C@@H]1C[C@H]2C(Br)C1Br` (some centres not stated) the inhibition was 42.5% (inactive). `Cc1[nH]n(-c2ncc(-c3ccccc3)s2)c(=O)c1C(c1ccc(Br)cc1)C(C#N)C#N` (configuration not stated) was tested, and the inhibition was 6.12% (inactive). For `Cc1[nH]n(-c2ncc(-c3ccccc3)s2)c(=O)c1C(c1ccc(Cl)cc1)C(C#N)C#N` (configuration not stated), the inhibition was 21.9% (inactive). `O=C(COC(=O)Cc1c[nH]c2ccccc12)Nc1ccccc1` was tested, and the inhibition was 0.86% (inactive). `CC(C)(C)c1ccc(C(=O)C2CCCN(C(=O)C3CCOCC3)C2)cc1` (configuration not stated) was tested, and the inhibition was -15.1% (inactive). `O=C(CN1CCC(n2nnc3cc(C(F)(F)F)ccc32)CC1)N1CCc2ccccc21` was tested, and the inhibition was 10.6% (inactive). For `O=C(CN1C(=O)c2ccccc2S1(=O)=O)NCCC1=CCCCC1`, the inhibition was 43.9% (inactive). For `COc1ccc(CCNC(=O)CN2C(=O)c3ccccc3S2(=O)=O)cc1`, the inhibition was 34.7% (inactive). With `Cc1ccc(SCCNC(=O)CN2C(=O)c3ccccc3S2(=O)=O)cc1` the inhibition was 54.1% (inactive). With `O=C(CN1C(=O)c2ccccc2S1(=O)=O)Nc1ccccc1C(=O)NCc1ccco1` the inhibition was 23.5% (inactive). `Cc1ccc(CSCCNC(=O)CN2C(=O)c3ccccc3S2(=O)=O)cc1` was tested, and the inhibition was 46.9% (inactive). For `CC(C)(C)SCCNC(=O)CN1C(=O)c2ccccc2S1(=O)=O`, the inhibition was 32.2% (inactive). In the case of `Cc1ccc(N(C(C)C(=O)O)S(=O)(=O)c2c(C)[nH]c(=O)[nH]c2=O)cc1` (configuration not stated), the inhibition is reported as 3.87% (inactive). In the case of `c1ccc(Cn2nnc3c(N4CCc5ccccc54)ncnc32)cc1`, the inhibition is reported as -4.35% (inactive). `CCCNC(=O)NS(=O)(=O)c1cnccc1Sc1ccc(Cl)c(Cl)c1` was tested, and the inhibition was 9.08% (inactive). With `Cc1ccc(NC(=O)Cn2cccc2C2=NC(c3ccccc3)CO2)cc1C` (configuration not stated) the inhibition was -6.31% (inactive). With `COC(=O)CSc1nc2cc3c(cc2cc1C)OCO3` the inhibition was -14.1% (inactive). `Cc1cc(NC(=O)CCN2C(=O)C3C4CCC(C4)C3C2=O)cc(C)c1Br` (configuration not stated) was tested, and the inhibition was 3.99% (inactive). With `Cc1c(Br)ccc(NC(=O)CCN2C(=O)C3C4CCC(C4)C3C2=O)c1C` (configuration not stated) the inhibition was 15.8% (inactive). With `O=C(NCc1ccccn1)C(=O)N/N=C/c1ccc2c(c1)OCO2` the inhibition was 9.75% (inactive). With `Nc1nc2c(s1)C(=O)CCC2` the inhibition was 12.6% (inactive). `Nc1nc2c(s1)CC(c1ccccc1)CC2` (configuration not stated) was tested, and the inhibition was 18.1% (inactive). For `COc1ccc(C2CC(=O)c3sc(NC(C)=O)nc3C2)cc1` (configuration not stated), the inhibition was -0.56% (inactive). With `COc1ccc(Nc2ncc3c(n2)CC(c2ccc(OC)cc2)CC3=O)cc1` (configuration not stated) the inhibition was 0.52% (inactive). For `CCCC(=O)Nc1nnc(SCC(=O)Nc2ccc3c(c2)OCCO3)s1`, the inhibition was -3.46% (inactive). `Cc1cc(=O)[nH]c(SCC(=O)Nc2ccc3c(c2)OCCO3)n1` was tested, and the inhibition was 36.2% (inactive). With `CC(C)C(=O)Nc1nnc(SCC(=O)Nc2ccc3c(c2)OCO3)s1` the inhibition was 14.7% (inactive). In the case of `O=C(CSc1ncn(-c2ccccc2)n1)Nc1ccc2c(c1)OCCO2`, the inhibition is reported as 27.7% (inactive). `CC(C)c1nc(SCC(=O)Nc2ccc3c(c2)OCCO3)n[nH]1` was tested, and the inhibition was 20.1% (inactive). In the case of `Nc1nc(SCC(=O)Nc2ccc3c(c2)OCO3)n[nH]1`, the inhibition is reported as 4.7% (inactive). With `CCc1c(C)nc(SCC(=O)Nc2ccc(Br)cc2)[nH]c1=O` the inhibition was 19.5% (inactive). With `Cc1csc(SCC(=O)Nc2ccc3c(c2)OCCO3)n1` the inhibition was -1.69% (inactive). With `CCc1nc(SCC(=O)N2CCN(c3ccccc3)CC2)c2c(=O)n(C)c(=O)n(C)c2n1` the inhibition was 3.46% (inactive). In the case of `O=C(Nc1ccc(S(=O)(=O)NCc2ccco2)cc1)C1CCCCC1`, the inhibition is reported as 2.33% (inactive). `CC(=O)c1sc(NC(=O)CCOc2ccccc2)nc1C` was tested, and the inhibition was -0.71% (inactive). For `CCN1CCN(C(=O)CN(C)S(=O)(=O)c2ccc(Cl)cc2)CC1`, the inhibition was -6.75% (inactive). With `CC(C)CNC(=O)C1CCN(c2ccc(S(=O)(=O)N3CCOCC3)cc2)CC1` the inhibition was -3.46% (inactive). With `CSc1nc(Cc2ccccc2)nc2ccccc12` the inhibition was 0.06% (inactive). With `COc1ccc2c(c1)c(C(=O)N/N=C/c1ccc(OC)c(OC)c1)c(C)n2C` the inhibition was -4.74% (inactive). In the case of `COc1ccc2c(c1)c(C(=O)N/N=C/c1cccc(O)c1)c(C)n2C`, the inhibition is reported as 11.1% (inactive).
